This note sets out measurements from PubChem BioAssay AID504401 (The Scripps Research Institute Molecular Screening Center, 2011).

For this experiment, the system named is Potassium Channel KATP. As to the kind of experiment: CYP450 and receptor off-target profile – biochemical, Ricerca HitProfilingScreen, selectivity assay for GPR7 antagonist project, late-stage follow-up (AID 504401). As to conditions: Ricerca radioligand binding and CYP450 panel, at 10 µM, hits give high values.

Each structure is given as a SMILES string. Values without a mark were called inactive. No rule for the calls is given here.

For `COc1ccc(Oc2c(Cl)cnn(-c3cc(C)cc(C)c3)c2=O)cc1`, the inhibition is 11%.

A word on the inhibition: it is the percentage by which the read-out fell short of the control.
